# Test results as given in PubChem BioAssay (NCATS).
# Several values for one entry are separate records, joined by “and”; a condition that tells them apart may be missing. Equal entries are not always repeated. Values without a mark were called inactive. Results filed as inconclusive are left out. The list shows a part of the results. A call without a number means that no potency is given here. Activity calls are given as the source filed them. Unless noted, the call rests on the fitted dose curve; in most records, active means well fitted curve in the direction sought with a large enough effect; inconclusive means small, poorly fitted or top-dose-only effect, or another doubt; inactive means no such curve, though single readings can be large; an effect the other way counts as inactive or inconclusive.
# Legend:
# [1] = target: Androgen receptor (Homo sapiens) (UniProt P10275); experiment: qHTS assay for small molecule agonists of androgen receptor signaling (AID 588515; active means well fitted curve in the direction sought with a large enough effect in the signal ratio, with a control signal flat; the % refers to the signal ratio); details: AR-UAS-bla HEK293, beta-lactamase ratio, agonist 16 h; stronger effect = higher value
# Sequence of Androgen receptor (Homo sapiens) (P10275 whole entry, looked up): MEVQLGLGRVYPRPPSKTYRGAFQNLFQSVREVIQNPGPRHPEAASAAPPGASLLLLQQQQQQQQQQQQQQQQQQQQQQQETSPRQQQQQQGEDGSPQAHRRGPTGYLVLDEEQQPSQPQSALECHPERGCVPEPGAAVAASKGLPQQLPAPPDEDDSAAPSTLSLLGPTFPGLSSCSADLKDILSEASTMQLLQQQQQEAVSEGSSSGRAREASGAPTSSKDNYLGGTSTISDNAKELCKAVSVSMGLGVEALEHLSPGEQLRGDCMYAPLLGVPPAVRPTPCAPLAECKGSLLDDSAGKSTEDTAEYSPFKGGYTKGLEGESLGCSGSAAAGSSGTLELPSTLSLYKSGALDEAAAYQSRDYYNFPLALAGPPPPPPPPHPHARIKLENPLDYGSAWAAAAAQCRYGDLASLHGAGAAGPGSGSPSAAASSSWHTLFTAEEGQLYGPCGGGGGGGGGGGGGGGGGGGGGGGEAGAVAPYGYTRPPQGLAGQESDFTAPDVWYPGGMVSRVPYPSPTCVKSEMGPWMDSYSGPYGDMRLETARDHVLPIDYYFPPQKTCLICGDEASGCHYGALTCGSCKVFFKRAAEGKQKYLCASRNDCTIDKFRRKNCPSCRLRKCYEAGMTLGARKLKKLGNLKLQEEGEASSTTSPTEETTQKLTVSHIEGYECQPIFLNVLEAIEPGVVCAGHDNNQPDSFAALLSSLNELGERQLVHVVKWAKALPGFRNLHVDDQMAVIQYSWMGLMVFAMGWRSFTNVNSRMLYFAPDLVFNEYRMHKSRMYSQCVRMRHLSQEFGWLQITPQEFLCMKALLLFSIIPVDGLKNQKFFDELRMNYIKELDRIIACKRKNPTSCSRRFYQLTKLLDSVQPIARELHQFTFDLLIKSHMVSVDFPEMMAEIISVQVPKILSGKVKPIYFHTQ
# How it was run: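 Stimulation of an AR-responsive β-lactamase reporter in GripTite HEK293 cells was measured after 16 h compound exposure at 37 °C, via CCF4 fluorescence after 2 h RT. EC50 from Hill fits, normalized to R1881 at 30 nM.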
# [2] = target: Androgen receptor (Homo sapiens) (UniProt P10275); experiment: qHTS assay for small molecule antagonists of androgen receptor signaling (AID 588516; active means well fitted curve in the direction sought with a large enough effect in the signal ratio, with a control signal flat, not every such curve was filed as active; the % refers to the signal ratio); details: AR-UAS-bla HEK293, beta-lactamase ratio, antagonist mode, 16 h; series mostly up to 76.8 µM
# How it was run: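 HEK293 AR-UAS-bla cells, 10% dialyzed FBS medium; cpd titration + R1881 10 nM final, 16 h 37 C; CCF4 2 h RT; FRET ratio; IC50/efficacy via Hill fit.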
# [3] = target: Peroxisome proliferator-activated receptor delta (Homo sapiens) (UniProt Q03181); experiment: qHTS assay for small molecule antagonists of peroxisome proliferator-activated receptor delta signaling (AID 588535; active means well fitted inhibition curve with a large enough effect in the signal ratio, with a control signal flat, not every such curve was filed as active; the % refers to the signal ratio); details: HEK293T PPARd-UAS-bla, beta-lactamase FRET ratio, 18 h; series mostly up to 76.7 µM
# Sequence of Peroxisome proliferator-activated receptor delta (Homo sapiens) (Q03181 whole entry, looked up): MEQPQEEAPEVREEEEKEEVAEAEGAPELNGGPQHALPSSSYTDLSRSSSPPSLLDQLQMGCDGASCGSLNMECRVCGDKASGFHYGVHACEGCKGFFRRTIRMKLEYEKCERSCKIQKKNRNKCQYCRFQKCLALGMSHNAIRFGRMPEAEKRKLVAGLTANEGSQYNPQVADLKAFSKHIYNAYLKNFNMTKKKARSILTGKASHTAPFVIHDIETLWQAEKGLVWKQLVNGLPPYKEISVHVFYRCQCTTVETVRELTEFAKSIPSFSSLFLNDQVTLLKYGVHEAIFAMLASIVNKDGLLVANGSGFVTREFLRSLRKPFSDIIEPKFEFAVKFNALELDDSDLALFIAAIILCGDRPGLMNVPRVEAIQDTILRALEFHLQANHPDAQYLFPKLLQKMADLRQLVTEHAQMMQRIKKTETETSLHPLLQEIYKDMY
# How it was run: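 Inhibition of PPAR-delta response element-driven beta-lactamase expression is measured in HEK293T cells exposed to a compound titration series for 18 hrs at 37 C. Half-maximal inhibition comes from Hill equation fitting.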
# [4] = target: Cytochrome P450 3A4 (Homo sapiens) (UniProt P08684); experiment: qHTS Assay for Activators of Cytochrome P450 3A4 (AID 885); details: recombinant CYP3A4, Luciferin-PPXE luminescence, 60 min; series mostly up to 11.4 µM; further: nearly all actives have a fitted effect of over 65% in size; further: potency means the concentration at half of the fitted maximal effect
# Sequence of Cytochrome P450 3A4 (Homo sapiens) (P08684 whole entry, looked up): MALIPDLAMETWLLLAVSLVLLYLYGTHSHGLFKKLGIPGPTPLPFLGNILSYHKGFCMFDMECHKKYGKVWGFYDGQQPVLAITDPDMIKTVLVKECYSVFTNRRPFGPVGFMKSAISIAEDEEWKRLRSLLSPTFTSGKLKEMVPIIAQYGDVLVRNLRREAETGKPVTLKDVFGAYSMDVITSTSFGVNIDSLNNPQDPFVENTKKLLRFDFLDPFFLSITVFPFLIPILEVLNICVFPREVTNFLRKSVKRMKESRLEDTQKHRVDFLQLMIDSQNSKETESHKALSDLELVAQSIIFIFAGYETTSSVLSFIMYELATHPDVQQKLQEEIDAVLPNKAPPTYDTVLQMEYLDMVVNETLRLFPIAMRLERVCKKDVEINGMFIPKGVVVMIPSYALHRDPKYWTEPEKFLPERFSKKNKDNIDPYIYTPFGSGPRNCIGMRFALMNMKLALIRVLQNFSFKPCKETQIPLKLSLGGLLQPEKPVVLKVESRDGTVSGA
# How it was run: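 Activators are scored by enhanced luminescence from CYP3A4 conversion of luciferin-PPXE (25uM, equal to KM) to luciferin, after 60 min at RT with an NADPH-regenerating system.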
# [5] = target: ATP-dependent 6-phosphofructokinase (Trypanosoma brucei brucei) (UniProt O15648); experiment: qHTS Assay to Find Inhibitors of T. brucei phosphofructokinase: hit validation (AID 492961);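 further: luminescence reports ADP formed as PFK phosphorylates fructose-6-phosphate with ATP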; details: T. brucei PFK, ADP-Glo luminescence; series mostly up to 51.4 µM
# Sequence of ATP-dependent 6-phosphofructokinase (Trypanosoma brucei brucei) (O15648 whole entry, looked up): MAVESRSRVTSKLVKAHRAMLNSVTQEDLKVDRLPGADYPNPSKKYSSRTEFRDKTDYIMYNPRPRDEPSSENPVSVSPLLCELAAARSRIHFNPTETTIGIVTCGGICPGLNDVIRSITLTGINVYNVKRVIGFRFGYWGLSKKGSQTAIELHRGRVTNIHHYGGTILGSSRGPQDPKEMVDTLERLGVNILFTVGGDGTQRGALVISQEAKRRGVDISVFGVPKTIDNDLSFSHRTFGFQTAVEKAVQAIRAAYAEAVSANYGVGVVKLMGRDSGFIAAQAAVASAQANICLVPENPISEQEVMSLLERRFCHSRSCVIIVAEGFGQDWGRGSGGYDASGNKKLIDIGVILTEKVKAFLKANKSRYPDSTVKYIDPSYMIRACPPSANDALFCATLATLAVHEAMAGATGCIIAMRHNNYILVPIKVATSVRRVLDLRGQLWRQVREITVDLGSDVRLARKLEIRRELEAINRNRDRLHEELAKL
# How it was run: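 PFK 1.25 nM, F6P 0.5 mM, ATP 0.1 mM, MgCl2 5 mM, 0.1 M TEA pH 8.0, Tween20 0.01%, BSA 0.1%; 45 min RT. ADP-Glo two-step detection, luminescence. qHTS titration; curve fitting with curve-class categorization.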
# CP185 = experiment: qHTS profiling for inhibitors of Plasmodium falciparum proliferation (AID 504749); further: nearly all actives have a fitted effect of over 60% in size; details: P. falciparum in erythrocytes, SYBR Green DNA, 72 h; series mostly up to 28.7 µM
# How it was run: (§1)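 Quantitative HTS: compounds pinned into medium, infected erythrocytes added (0.3% parasitemia, 2.5% hematocrit), 72 h culture at 37 C under 5% CO2. Saponin/Triton lysis with SYBR Green I, overnight RT, then fluorescence read.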
# CP191 = experiment: as above; details: P. falciparum in erythrocytes, SYBR Green DNA, 72 h; series mostly up to 28.7 µM
# How it was run: as §1
# CP192 = experiment: as above; details: P. falciparum in erythrocytes, SYBR Green DNA, 72 h; series mostly up to 28.7 µM
# How it was run: as §1
# CP194 = experiment: as above; details: P. falciparum in erythrocytes, SYBR Green DNA, 72 h; series mostly up to 28.7 µM
# How it was run: as §1
# CP201 = experiment: as above; details: P. falciparum in erythrocytes, SYBR Green DNA, 72 h; series mostly up to 28.7 µM
# How it was run: as §1
# CP203 = experiment: as above; details: P. falciparum in erythrocytes, SYBR Green DNA, 72 h; series mostly up to 28.7 µM
# How it was run: as §1
# CP305 = experiment: as above; details: P. falciparum in erythrocytes, SYBR Green DNA, 72 h; series mostly up to 28.7 µM
# How it was run: as §1
# DIV30 = experiment: as above; details: P. falciparum in erythrocytes, SYBR Green DNA, 72 h; series mostly up to 28.7 µM
# How it was run: as §1
# P94_40 = experiment: as above; details: P. falciparum in erythrocytes, SYBR Green DNA, 72 h; series mostly up to 28.7 µM
# How it was run: as §1
# PC49 = experiment: as above; details: P. falciparum in erythrocytes, SYBR Green DNA, 72 h; series mostly up to 28.7 µM
# How it was run: as §1
# TAB113 = experiment: as above; details: P. falciparum in erythrocytes, SYBR Green DNA, 72 h; series mostly up to 28.7 µM
# How it was run: as §1
# [6] = target: DNA dC->dU-editing enzyme APOBEC-3G (Homo sapiens) (UniProt Q9HC16); experiment: qHTS for inhibitors of Vif-A3G interactions: Validation (AID 588379); details: Vif-A3G protein interaction assay; series mostly up to 46.1 µM
# Sequence of DNA dC->dU-editing enzyme APOBEC-3G (Homo sapiens) (Q9HC16 whole entry, looked up): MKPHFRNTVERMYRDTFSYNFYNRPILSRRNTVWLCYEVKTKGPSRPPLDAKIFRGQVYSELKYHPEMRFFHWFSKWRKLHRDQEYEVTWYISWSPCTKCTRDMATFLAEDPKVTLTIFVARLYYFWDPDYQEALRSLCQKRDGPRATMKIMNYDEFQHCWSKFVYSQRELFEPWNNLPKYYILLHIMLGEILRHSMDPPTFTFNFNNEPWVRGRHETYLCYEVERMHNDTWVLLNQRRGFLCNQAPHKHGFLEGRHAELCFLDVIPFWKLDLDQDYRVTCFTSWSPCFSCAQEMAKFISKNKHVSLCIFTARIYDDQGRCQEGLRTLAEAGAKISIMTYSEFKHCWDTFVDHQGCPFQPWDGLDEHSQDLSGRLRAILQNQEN
# How it was run: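 Yellow fluorescence (Ex 488, Em 500-530) of Vif-coexpressing HeLa A3G-eYFP cells, scanned by Acumen cytometer, reports blocked A3G degradation. Cells plated at 700/well overnight at 37 deg C before compound addition, then a further overnight compound incubation at 37 deg C.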
# [7] = Counterscreen for APE1 Inhibitors: Fluorescent Dye Displacement Assay (AID 2564); details: DNA fluorescent dye displacement counterscreen, fluorescence; series mostly up to 28.5 µM;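 further: loss of thiazole orange fluorescence as the dye is displaced from duplex DNA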
# How it was run: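 Endpoint fluorescence read at 480 nm excitation / 540 nm emission; DNA-binding compounds lower signal by displacing 250 nM Thiazole Orange from 50 nM dsDNA containing a tetrahydrofuran abasic site, Tris-HCl pH7.5 buffer with NaCl and MgCl2.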
# [8] = target: DNA repair nuclease/redox regulator APEX1 (Homo sapiens) (UniProt P27695); experiment: qHTS FP-Based Assay for Inhibitors of the Human Apurinic/apyrimidinic Endonuclease 1 (APE1) (AID 2573); details: APE1 binding to TAMRA-labelled double-stranded DNA, fluorescence polarization displacement; series mostly up to 28.5 µM; further: potency means the concentration at half of the fitted maximal effect
# Sequence of DNA repair nuclease/redox regulator APEX1 (Homo sapiens) (P27695 whole entry, looked up): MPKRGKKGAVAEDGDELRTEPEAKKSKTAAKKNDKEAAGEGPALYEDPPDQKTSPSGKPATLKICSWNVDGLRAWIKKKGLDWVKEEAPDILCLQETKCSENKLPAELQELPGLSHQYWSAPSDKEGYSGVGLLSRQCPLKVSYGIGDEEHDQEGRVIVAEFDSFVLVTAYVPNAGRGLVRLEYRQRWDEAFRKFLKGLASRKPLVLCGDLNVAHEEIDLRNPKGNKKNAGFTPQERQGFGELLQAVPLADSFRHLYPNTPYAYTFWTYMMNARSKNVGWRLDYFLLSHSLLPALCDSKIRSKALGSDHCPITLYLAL
# [9] = target: DNA repair nuclease/redox regulator APEX1 (Homo sapiens) (UniProt P27695); experiment: Confirmation qHTS Assay for Inhibitors of the Human Apurinic/apyrimidinic Endonuclease 1 (APE1) (AID 2572); details: purified APE1, fluorogenic abasic-site DNA cleavage; series mostly up to 57.1 µM; further: nearly all actives have a fitted effect of over 30% in size; further: potency means the concentration at half of the fitted maximal effect
# How it was run: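 Confirmation qHTS in dose-response format: APE1 exposed to compound 15 min at RT, then reaction started with 50 nM final TAMRA/BHQ-2 abasic substrate. Three fluorescence reads 60 s apart; endpoint minus initial read gives progress.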
compound,measurement,setting,value
C/C(Cl)=C/CCl,activation,[1],10.2%
same,outcome,[2],inactive
CCOC(=O)C1OC1c1ccccc1 (centres undefined),outcome,[3],inactive
COc1cc(-c2ccc(N=C=O)c(OC)c2)ccc1N=C=O,Potency,[4],inactive
CCC(Cl)CC(Cl)C(Cl)C(Cl)C(Cl)C(C)Cl (centres undefined),activation,[1],-4.22%
same,outcome,[3],inactive
c1ccc(CSCc2ccccc2)cc1,outcome,[3],inactive
CCCC(=O)OC(=O)CCC,outcome,[3],inactive
CC(C)OCC1CO1 (centres undefined),outcome,[3],inactive
Cc1ccc(N)cc1[N+](=O)[O-],outcome,[2],inactive
same,outcome,[3],inactive
Cc1ccc(C(=O)O)cc1[N+](=O)[O-],activation,[1],6.4%
same,outcome,[2],inactive
CCCCC(CC)COCCCN (centres undefined),Potency,[4],inactive
same,outcome,[3],inactive
COc1ccc(C(=O)Nc2ccccc2)cc1[N+](=O)[O-],Potency,[4],inactive
CCNC(=S)NCC,Potency,[4],inactive
O=[N+]([O-])c1ccc(F)cc1F,outcome,[3],inactive
Oc1c(Cl)cc(Cl)c(Cl)c1Cl,outcome,[3],inactive
COc1ccc(C)cc1N,activation,[1],1.38%
c1ccc(SCCSc2ccccc2)cc1,activation,[1],12.3%
c1ccc2ncccc2c1,outcome,[3],inactive
Nc1cc([N+](=O)[O-])ccc1O,activation,[1],-20.1%
same,outcome,[2],inactive
C=C1CC[C@H](O)C/C1=C/C=C1\CCC[C@]2(C)[C@@H]([C@H](C)CCCC(C)C)CC[C@@H]12,Potency,[4],inactive
same,outcome,[5],inactive
same,Potency,CP185,inactive
same,Potency,CP191,inactive
same,Potency,CP192,inactive
same,Potency,CP194,inactive
same,Potency,CP201,inactive
same,Potency,CP203,inactive
same,Potency,CP305,inactive
same,Potency,DIV30,inactive
same,Potency,P94_40,inactive
same,Potency,PC49,inactive
same,Potency,TAB113,inactive
Nc1ccc(N=Nc2ccccc2)c(N)c1,Potency,[4],inactive
C/C=C1/C(=O)C[C@H]2[C@@H]3CCC4=CC(=O)CC[C@]4(C)[C@H]3CC[C@]12C,Potency,[4],1 µM (active)
Nc1ccc2c(c1)C(=O)c1ccccc1C2=O,Potency,[4],inactive
same,outcome,[3],inactive
CCCCCCCC/C=C\CCCCCCCC(=O)N(CCO)CCO,Potency,[4],inactive
CCCCCCCCC1CO1 (centres undefined),activation,[1],13.4%
same,outcome,[2],inactive
same,outcome,[3],inactive
CC1=C(/C=C/C(C)=C/C=C/C(C)=C/C=O)C(C)(C)CCC1,Potency,[4],inactive
O=C(Cl)c1ccc([N+](=O)[O-])cc1,activation,[1],25.7%
same,outcome,[2],inactive
C/C=C/C=C/C=O,outcome,[2],inactive
Cc1cc(=O)oc2cc(O)cc(O)c12,Potency,[4],inactive
CC(=O)Nc1cccc(C)c1,outcome,[3],inactive
c1ccc2c(c1)ccc1ccccc12,activation,[1],-2.75% and -0.0415%
same,outcome,[2],inactive
CC(C)COC(=O)COc1cc(Cl)c(Cl)cc1Cl,outcome,[3],inactive
OC1CCCCC1,outcome,[3],inactive
c1cc2c3c(c1)ccc1cccc(c13)C2,Potency,[4],inactive
O=C(O)/C=C/c1ccc(/C=C/C(=O)O)cc1,activation,[1],-7.2%
same,outcome,[3],inactive
C=Cc1cccc(C)c1,outcome,[3],inactive
Nc1ccc(-c2ccc(N)c(O)c2)cc1O,activation,[1],4.81%
CCc1ccc(C(c2ccc(CC)cc2)C(Cl)Cl)cc1,activation,[1],-10.8%
CC(=O)OC(C(=O)c1ccccc1)c1ccccc1 (centres undefined),activation,[1],-5.55%
C=CC(C)(O)CCCC(C)CCCC(C)CCCC(C)C (centres undefined),Potency,[4],inactive
same,outcome,[6],inactive
CCCCC(CC)COP(=O)(OCC(CC)CCCC)OCC(CC)CCCC (centres undefined),outcome,[3],inactive
C=CC(=O)OCCCCCCOC(=O)C=C,Potency,[4],inactive
same,activation,[1],1.98%
Cc1cc(-c2ccc(N=Nc3cc(S(=O)(=O)O)c4ccccc4c3N)c(C)c2)ccc1N=Nc1cc(S(=O)(=O)O)c2ccccc2c1N,Potency,[4],inactive
C=CCn1c(=S)[nH]c2scc(-c3ccco3)c2c1=O,outcome,[7],inactive
same,Potency,[8],inactive
Cc1ccc(-c2nc(SCC(=O)Nc3ccccc3OC(F)F)c3c(C)c(C(=O)O)sc3n2)cc1,outcome,[7],inactive
same,Potency,[9],7.94 µM (active)
same,Potency,[8],11.2 µM (active)
O=CC(=O)c1ccccc1,outcome,[3],inactive
Cc1cc(C)c2nc(-c3ccco3)cc(C(=O)O)c2c1,outcome,[7],inactive
same,Potency,[9],12.6 µM (active)
same,Potency,[8],inactive
O=c1nc2s/c(=C\c3ccco3)c(=O)n2nc1Cc1ccccc1,outcome,[7],inactive
same,Potency,[8],inactive
c1ccc(Nc2cccc3ccccc23)cc1,outcome,[3],inactive
Nc1ccc(N)c(Cl)c1,Potency,[4],inactive
S=C(NC1CCCCC1)NC1CCCCC1,Potency,[4],inactive
Oc1cc2c(cc1O)[C@H]1c3ccc(O)c(O)c3OC[C@@]1(O)C2,Potency,[4],inactive
same,outcome,[6],inactive
Cc1ccc(Cc2cnc(N)s2)o1,outcome,[7],inactive
same,Potency,[9],inactive
CN(C)c1ccc(C(=N)c2ccc(N(C)C)cc2)cc1,Potency,[4],inactive
Cc1c(C(=O)O)c(O)cc2c1C(=O)c1c(O)c([C@H]3O[C@H](CO)[C@@H](O)[C@H](O)[C@H]3O)c(O)c(O)c1C2=O,Potency,[4],inactive
same,outcome,[5],inactive
same,outcome,[6],inactive
same,outcome,[3],inactive
same,Potency,CP185,inactive
same,Potency,CP191,inactive
same,Potency,CP192,inactive
same,Potency,CP194,inactive
same,Potency,CP201,inactive
same,Potency,CP203,inactive
same,Potency,CP305,inactive
same,Potency,DIV30,inactive
same,Potency,P94_40,inactive
same,Potency,PC49,inactive
same,Potency,TAB113,inactive
Cc1ccc(O)c(N)c1,outcome,[3],inactive
CC(=O)CC(=O)Nc1ccccc1,outcome,[3],inactive
N/C(=N\OC(=O)Nc1ccccc1)c1ccno1,outcome,[7],inactive
same,Potency,[9],inactive
same,Potency,[8],inactive
CCOCN(C(=O)Cn1c(C(C)O)nc2ccccc21)c1c(C)cccc1CC (centres undefined),Potency,[9],inactive
CC/C=C/C/C=C/C/C=C/CCCCCCCC(=O)OCC,Potency,[4],inactive
COc1ccc(NC(=O)CSc2nc(NS(=O)(=O)c3ccc(C)cc3)cc(=O)[nH]2)cc1,Potency,[9],39.8 µM (active)
Cc1cc2nc(N)sc2cc1C,Potency,[4],inactive
CCN(CC)c1ccc(N)cc1,Potency,[4],inactive
O=[N+]([O-])c1cc(N(CCO)CCO)ccc1NCCO,activation,[1],15% and 1.64%
same,outcome,[2],inactive
